Experimental findings from PubChem BioAssay (NCATS) are described below.

Test [1] in a line: qHTS to identify inhibitors of the type 1 interferon - major histocompatibility complex class I in skeletal muscle: primary screen against the NCATS LOPAC collection (AID 1347405).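 Note: human myoblasts with HiBiT tag on endogenous HLA-B stimulated by IFN-beta; lytic HiBiT luminescence reporting HLA-B protein level.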 Put shortly: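 First, engineered myoblasts carrying HLA-B-HiBiT were seeded in medium lacking dexamethasone with 4 ng/ml IFN-beta. After 1 hr, compounds were pinned in (top 46 uM final, 7 points). After 24 hrs at 37 C, luminescence was measured following 10 min lysis.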

Test [2] in a line: qHTS to identify inhibitors of the type 1 interferon - major histocompatibility complex class I in skeletal muscle: primary screen against the NCATS Pharmaceutical Collection (AID 1347407). In a few lines: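 Luminescence from HiBiT-tagged endogenous HLA-B*08:01 served as the read-out of IFN-beta-induced MHC class I in CRISPR-engineered C25cl48 myoblasts. Cells received 4 ng/ml IFN-beta plus compound (high final 46 uM, […]) for 24 h.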
For orientation: Quantitative high-throughput screening tests each substance at several concentrations.

Test [3] is described as follows: qHTS for inhibitors of adenylyl cyclases using a fission yeast platform: a pilot screen against the NCATS LOPAC library (AID 1347410). In a few lines: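 Fission yeast qHTS: CHP2027 cells (AC9-GNAS-PDE4D2, fbp1-GFP), 5x10^6 cells/mL working density, EMM + His/Lys/Ura; LOPAC at up to 57 µM final; 18 h dark, 30C; GFP by laser cytometry. DPI positive control, DMSO vehicle.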

Test [4] can be described thus: qHTS to identify inhibitors of the type 1 interferon - major histocompatibility complex class I in skeletal muscle: primary screen against the NCATS Mechanism Interrogation Plate v5.0 (MIPE) Libary (AID 1347411). Note: nearly all actives have a fitted effect of over 65% in size. Put shortly:
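Seed engineered human myoblasts (HLA-B HiBit) in medium without dexamethasone containing 4 ng/ml IFN-beta; after 1 hr add compound titrations (top 46 uM final). Incubate 24 hrs at 37 C, lyse 10 min with HiBiT reagent, read luminescence.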

For test [5], the target named is Protein phosphatase 1D (Homo sapiens) (UniProt O15297). As to the kind of experiment: RapidFire Mass Spectrometry qHTS Assay for Modulators of WT P53-Induced Phosphatase 1 (WIP1) (AID 1347424). Note: series mostly up to about 63 µM. In a few lines: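 RapidFire MS readout of dephosphorylated VEPPL-S-QETFS product, with 1 uM isotope-labelled peptide standard. Reaction: 10 nM WIP1, 2 uM phosphopeptide substrate, 5 min, room temperature, after 1 h compound preincubation; stopped with 0.5% formic acid.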
Sequence of Protein phosphatase 1D (Homo sapiens) (O15297 whole entry, looked up): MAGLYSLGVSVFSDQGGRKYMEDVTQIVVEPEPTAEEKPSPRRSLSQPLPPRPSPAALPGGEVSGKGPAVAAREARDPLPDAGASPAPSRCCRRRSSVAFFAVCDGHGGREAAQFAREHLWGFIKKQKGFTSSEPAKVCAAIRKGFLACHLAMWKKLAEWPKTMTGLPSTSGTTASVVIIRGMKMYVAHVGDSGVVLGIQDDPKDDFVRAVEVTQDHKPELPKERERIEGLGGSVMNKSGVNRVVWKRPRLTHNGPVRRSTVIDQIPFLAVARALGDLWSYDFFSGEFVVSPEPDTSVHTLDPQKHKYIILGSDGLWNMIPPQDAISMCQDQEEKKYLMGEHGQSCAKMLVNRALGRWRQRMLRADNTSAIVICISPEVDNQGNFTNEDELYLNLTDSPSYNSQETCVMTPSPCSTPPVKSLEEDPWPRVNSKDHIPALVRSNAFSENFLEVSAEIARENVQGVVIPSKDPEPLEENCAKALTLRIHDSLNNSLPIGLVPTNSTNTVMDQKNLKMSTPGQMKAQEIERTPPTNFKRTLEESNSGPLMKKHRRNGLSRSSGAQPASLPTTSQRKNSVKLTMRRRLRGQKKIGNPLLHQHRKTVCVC

For test [6] the target is unchanged. As to the kind of experiment: Rhodamine-PBP qHTS Assay for Modulators of WT P53-Induced Phosphatase 1 (WIP1) (AID 1347425). In a few lines: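 Read-out: Rhodamine-PBP fluorescence (ex 525/em 598 nm) for released Pi, read each minute for 11 min after adding 10 uM VEPPL-pS-QETFS; signal taken as f1 minus pre-substrate f0. Enzyme 5 nM WIP1 with 1 hr room-temperature compound preincubation.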

For test [7], the target named is Single-stranded DNA cytosine deaminase (Homo sapiens) (UniProt Q9GZX7). As to the kind of experiment: Validation qHTS assay for inhibitors of Activation Induced Cytidine Deaminase (AID): AID signal (AID 1347429). In a few lines: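 Steps: dispense AID with UDG; pin-transfer compound up to 114 uM final; add DJC20/DJC23 substrate and hold 4 hr at room temperature; add NaOH, hold 30 min; read FRET signal (540/590 nm).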
Sequence of Single-stranded DNA cytosine deaminase (Homo sapiens) (Q9GZX7 whole entry, looked up): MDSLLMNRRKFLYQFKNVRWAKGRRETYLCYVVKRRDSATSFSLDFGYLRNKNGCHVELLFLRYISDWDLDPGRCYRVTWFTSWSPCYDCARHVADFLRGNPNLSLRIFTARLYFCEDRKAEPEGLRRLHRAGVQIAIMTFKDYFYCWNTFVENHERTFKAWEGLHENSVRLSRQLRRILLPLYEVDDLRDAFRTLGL

The nature of test [8]: Primary qHTS for inhibitors of La Crosse Virus (LACV) - induced cell death in SH-SY5Y cells (AID 1508616).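 Note: top concentration of the series differs between compounds; higher means more rescue of cells from virus-induced death.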 Put shortly: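 SH-SY5Y, 6000 cells/well; cpd via pin tool in DMSO; LACV 0.01 MOI; 6 d 37C 5% CO2; ATPLite, 5 min RT; luminescence normalized to ±virus DMSO controls.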
In test [9] the target is Calcium and integrin-binding protein 1 (Homo sapiens) (UniProt Q99828). As to the kind of experiment: Validation qHTS for Identification of Calcium Integrin Binding protein 1 (CIB1) Competitor (AID 1508618). Note: potency is the fitted concentration of half-maximal effect. Put shortly:
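CIB1-GST (1 uM final) in 5 mM HEPES pH 7.4, 125 mM NaCl, 5 mM CaCl2, 0.01% Tween20 was preincubated 15 min at room temperature with compound (up to 114 uM), then FITC-alphaIIb peptide (100 nM) added for 15 min; fluorescence polarization read.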

The target is the same in test [10]. As to the kind of experiment: Primary qHTS for Identification of Calcium Integrin Binding Protein 1 (CIB1) Competitor (AID 1508620). Note: potency is the fitted concentration of half-maximal effect. Put shortly: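 Fluorescence polarization competition: GST-tagged CIB1 (1 uM final) preincubated with compound 15 min at room temperature, then FITC-labelled alphaIIb peptide (100 nM final) added. After 15 min at room temperature, polarization read at Ex 480/Em 540.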

Test [11] in a line: Validation qHTS assay for inhibitors of Activation Induced Cytidine Deaminase (AID): UDG Counterscreen signal (AID 1347427). Put shortly: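 Fluorescence at 560 nm excitation, 665 nm emission reports UDG signal after 250 mM NaOH (2x) addition and 30 min. Enzymes (AID 1 uM, UDG 2 U/mL, at 4/3x) preincubated 10 min with compound, then 4 h with 4x 250 nM DJC20/DJC23 substrate at room temperature.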

Test [12] in a line: Counterscreen qHTS for small molecule stabilizers of the endoplasmic reticulum resident proteome: GLuc-NoTag assay (AID 1508627).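 Note: SH-SY5Y cells given compound then 100 nM thapsigargin to empty ER calcium; series mostly up to about 76 µM.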 Put shortly:
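Counterscreen line: SH-SY5Y-GLuc-NoTag. Seed, 5 h; compound, 19 h; thapsigargin 100 nM, 4 h; 37C/5% CO2. Readout: secreted GLuc luminescence, coelenterazine 0.07x final, no lysis.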
A general note: The purpose of a counterscreen is to sort out artefacts and off-target activity.

“And” between values parts separate entries of the source, which are not always exact repeats. Equal values may be shown once. Results filed as inconclusive are left out. More than one record can exist for a structure, and the calls need not agree. The source made the active and inactive calls. Calls come from the whole dose curve; as a rule, active = well fitted curve in the direction sought with a large enough effect; inconclusive = small, poorly fitted or top-dose-only effect, or another doubt; inactive = no such curve, though single readings can be large; an effect the other way counts as inactive or inconclusive.

Sequence of Calcium and integrin-binding protein 1 (Homo sapiens) (Q99828 whole entry, looked up): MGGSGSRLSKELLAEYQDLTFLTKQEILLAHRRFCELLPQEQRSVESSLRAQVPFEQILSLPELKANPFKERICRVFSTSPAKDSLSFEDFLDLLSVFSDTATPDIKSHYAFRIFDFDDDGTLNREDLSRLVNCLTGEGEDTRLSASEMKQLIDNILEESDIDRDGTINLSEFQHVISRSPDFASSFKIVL

With `COc1nc(C)nc(Cl)c1NC1=NCCN1`, the Potency result in test [1], in test [2], in test [4], in test [5], in [7] and in test [8] was “inactive” in each case. Also, the Potency entry in test [9] and in test [10] was “inactive” in each case. Moreover, the call in [3] and in [6] was inactive.
For the molecule `NCCS(=O)(=O)O`, the Potency entry in test [1], in test [2], in test [4], in test [5], in [11] and in test [7] was “inactive” each time. Further, the Potency entry in [9] and in test [10] was “inactive” in each case. For the same molecule, the molecule was called inactive in test [3] and in test [6].
Consider `CC(C)(C)C(=O)Oc1ccc(S(=O)(=O)Nc2ccccc2C(=O)NCC(=O)O)cc1`, for which the Potency entry in test [1], in [2], in test [4], in test [5], in [8] and in test [9] was “inactive” throughout. For the same molecule, the Potency result in [10] is “inactive”. Besides, the result in [3] and in test [6] was inactive.
`Cn1cnc2c1c(=O)[nH]c(=O)n2C`: the Potency entry in [1], in test [2], in test [4], in test [5], in test [11] and in [7] was “inactive” throughout. For the same molecule, the Potency entry in test [8], in test [9] and in [10] was “inactive” throughout. Also, the molecule was classed as inactive in [3] and in [6].
As for `CC(C)NCC(O)c1ccc(O)c(O)c1` (stereo not given), the Potency entry in test [1], in [2], in test [4], in test [5], in test [7] and in [8] was “inactive” in each case. The Potency result in [9] and in test [10] was “inactive” throughout. The molecule was classed as inactive in test [3] and in test [6].
As for `O=C(c1ccc(OCCN2CCCCC2)cc1)c1c(-c2ccc(O)cc2)sc2cc(O)ccc12`, the Potency entry in [1], in test [2], in [4], in test [5], in [11] and in test [7] was “inactive” in each case. The Potency entry in [8], in test [9], in test [10] and in test [12] was “inactive” throughout. In addition, the molecule was called inactive in [3] and in test [6].
Turning to `CN1CCN(C2=Nc3cc(Cl)ccc3Nc3ccccc32)CC1`, the Potency entry in test [1], in test [2], in test [4], in [5], in [11] and in test [7] was “inactive” throughout. In addition, the Potency result in test [8], in test [9] and in [10] was “inactive” each time. The molecule was classed as inactive in [3] and in test [6].
For `NC(=O)NO`, the Potency entry in [1], in test [2], in test [4], in test [5], in test [11] and in [7] was “inactive” in each case. Besides, the Potency result in [9] and in test [10] was “inactive” throughout. Also, the molecule was called inactive in test [3] and in test [6].
Turning to `O=c1[nH]cc(F)c(=O)[nH]1`, the Potency result in test [1], in test [2], in test [4], in test [5], in test [7] and in test [8] was “inactive” each time. Further, the Potency result in test [9] and in [10] was “inactive” each time. The result in [3] and in test [6] was inactive.
As for `COc1ccc(C2CNC(=O)C2)cc1OC1CCCC1` (stereo not given), the Potency entry in test [1], in test [2], in [4], in [5], in test [11] and in test [7] was “inactive” each time. For the same molecule, the Potency entry in test [8], in [9] and in test [10] was “inactive” in each case. The molecule was classed as inactive in [3] and in [6].
In the case of `CCOC(=O)c1ncn2c1CN(C)C(=O)c1cc(F)ccc1-2`, the Potency entry in test [1], in test [2], in [4], in test [5], in [11] and in [7] was “inactive” throughout. For the same molecule, the Potency result in test [8], in [9] and in [10] was “inactive” in each case. Also, the molecule was classed as inactive in test [3] and in test [6].
For `CN(Cc1cnc2nc(N)nc(N)c2n1)c1ccc(C(=O)N[C@@H](CCC(=O)O)C(=O)O)cc1`, the Potency entry in test [1], in test [2], in test [4], in test [5], in [7] and in [8] was “inactive” in each case. In addition, in [10], the Potency entry is “inactive”. Also, the call in test [3] and in test [6] was inactive.
For the molecule `O=C(c1ccc(F)cc1)C1CCN(CCn2c(=O)[nH]c3ccccc3c2=O)CC1`, the Potency entry in test [1], in test [2], in test [5], in test [7], in test [8] and in [9] was “inactive” in each case. For the same molecule, the Potency entry in test [10] and in [12] was “inactive” throughout. Moreover, the call in test [3] and in [6] was inactive.
On to `C[C@](N)(Cc1ccc(O)c(O)c1)C(=O)O`, for which the Potency entry in [1], in test [2], in test [4], in test [7], in test [8] and in test [9] was “inactive” throughout. Further, in test [10], the Potency result was “inactive”. In test [3], the outcome was inactive.
For `C[C@H]1c2cccc(O)c2C(O)=C2C(=O)[C@]3(O)C(O)=C(C(N)=O)C(=O)[C@@H](N(C)C)[C@@H]3[C@@H](O)[C@@H]21`, the Potency entry in [1], in [2], in [4], in test [5], in [11] and in test [7] was “inactive” throughout. Besides, the Potency result in [8], in test [9] and in [10] was “inactive” each time. Moreover, the outcome in test [3] and in test [6] was inactive.
On to `Cc1cc(C(C)(C)C)c(O)c(C)c1CC1=NCCN1`, for which the Potency result in test [1], in test [2], in test [4], in test [5], in test [7] and in test [8] was “inactive” throughout. Also, the Potency result in test [9] and in test [10] was “inactive” in each case. Moreover, the molecule was called inactive in test [3] and in test [6].
In the case of `CN1CCN(CCCN2c3ccccc3Sc3ccc(Cl)cc32)CC1`, the Potency entry in test [1], in [2], in [5], in [7], in test [8] and in test [10] was “inactive” throughout. In addition, the result in [3] and in test [6] was inactive.
Turning to `CC(C)NCC(O)COc1ccc(CCOCC2CC2)cc1` (stereo not given), the Potency entry in test [1], in test [2], in [4], in test [5], in [11] and in [7] was “inactive” throughout. Moreover, the Potency result in [9] and in [10] was “inactive” in each case. Also, the call in test [3] and in test [6] was inactive.
On to `Cc1cnc(C(=O)NCCc2ccc(S(=O)(=O)NC(=O)NC3CCCCC3)cc2)cn1`, for which the Potency result in test [1], in [2], in test [4], in test [5], in [11] and in [7] was “inactive” throughout. Further, the outcome in test [3] and in test [6] was inactive.
Regarding `OCCN(CCO)c1nc(N2CCCCC2)c2nc(N(CCO)CCO)nc(N3CCCCC3)c2n1`, the Potency entry in test [1], in test [2], in test [4], in test [5], in test [7] and in test [8] was “inactive” in each case. In addition, the Potency entry in test [12] was “inactive”. Also, the molecule was called inactive in [3] and in [6]. The Potency in test [9] is 14.1 µM (active); in test [10] it was “inactive and 11.2 µM (active)”.
In the case of `O=C(CCCN1CCC(O)(c2ccc(Cl)cc2)CC1)c1ccc(F)cc1`, the Potency result in test [1], in [2], in [5], in [11], in test [7] and in test [8] was “inactive” each time. The Potency result in test [9] and in test [10] was “inactive” throughout. In addition, the molecule was called inactive in [3] and in test [6].
